The text below walks through data of PubChem BioAssay (Tox21).

The nature of assay [1]: qHTS assay to identify small molecule antagonists of the thyroid receptor (TR) signaling pathway - cell viability counter screen (AID 743064). Further: nearly all actives have a fitted effect of over 50% in size. Further: potency means the concentration at half of the fitted maximal effect. A digest of the protocol:
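Fluorescence from CellTiter-Fluor, added after 23.5 h exposure at 37 °C, reported viability of GH3.TRE-Luc cells co-treated with compound and 1 nM T3. Measured in the same wells as the luciferase TR readout.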
A general note: qHTS replaces the single test concentration by a dilution series.

Assay [2] concerns thyroid hormone receptor (rat, GH3 cells). Kind of assay: qHTS assay to identify small molecule agonists of the thyroid receptor (TR) signaling pathway (AID 743066; calls by dose curve; further: potency means the concentration at half of the fitted maximal effect).
In assay [3] the target is Estrogen receptor (Homo sapiens) (UniProt P03372). Kind of assay: qHTS assay to identify small molecule antagonists of the estrogen receptor alpha (ER-alpha) signaling pathway (AID 743069; active means well fitted curve in the direction sought with a large enough effect in the signal ratio in the repeat runs, not every such curve was filed as active; the % refers to the signal ratio). A digest of the protocol: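 Fluorescence intensity from a beta-lactamase FRET substrate served as the read-out. Cells: HEK293 with stably integrated ER-alpha-UAS-bla reporter. Agonist 17beta-estradiol was co-added with compounds; incubation 18 hr at 37C, substrate 2 hr at room temperature.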
Sequence of Estrogen receptor (Homo sapiens) (P03372 whole entry, looked up): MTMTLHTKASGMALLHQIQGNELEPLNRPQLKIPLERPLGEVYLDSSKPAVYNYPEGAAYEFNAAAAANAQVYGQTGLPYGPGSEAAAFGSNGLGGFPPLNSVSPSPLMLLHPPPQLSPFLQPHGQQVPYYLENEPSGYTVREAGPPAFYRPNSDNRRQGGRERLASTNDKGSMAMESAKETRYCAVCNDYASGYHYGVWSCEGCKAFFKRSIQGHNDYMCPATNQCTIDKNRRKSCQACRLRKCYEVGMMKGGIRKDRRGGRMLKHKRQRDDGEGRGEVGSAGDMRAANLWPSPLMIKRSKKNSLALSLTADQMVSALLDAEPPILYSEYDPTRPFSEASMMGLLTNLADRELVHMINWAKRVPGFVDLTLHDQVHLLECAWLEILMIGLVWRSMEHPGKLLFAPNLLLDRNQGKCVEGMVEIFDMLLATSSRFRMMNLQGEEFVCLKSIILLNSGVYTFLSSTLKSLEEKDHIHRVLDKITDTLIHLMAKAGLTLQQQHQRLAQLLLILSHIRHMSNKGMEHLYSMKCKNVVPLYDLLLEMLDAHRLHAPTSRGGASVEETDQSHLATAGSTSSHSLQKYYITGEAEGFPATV

The nature of assay [4]: qHTS assay to identify small molecule antagonists of the estrogen receptor alpha (ER-alpha) signaling pathway - cell viability counter screen (AID 743074; calls by dose curve; further: nearly all actives have a fitted effect of over 45% in size).
Assay [5] concerns the target Estrogen receptor (Homo sapiens) (UniProt P03372). The assay is described as follows: qHTS assay to identify small molecule agonists of the estrogen receptor alpha (ER-alpha) signaling pathway (AID 743075; calls by dose curve).
Assay [6] shares this target. Kind of assay: qHTS assay to identify small molecule agonists of the estrogen receptor alpha (ER-alpha) signaling pathway using the BG1 cell line (AID 743079). Further: nearly all actives have a fitted effect of over 20% in size.
A short description of assay [7]: qHTS assay to identify small molecule antagonists of the estrogen receptor alpha (ER-alpha) signaling pathway using the BG1 cell line (AID 743080; calls by dose curve; further: series mostly up to about 70 µM; nearly all actives have a fitted effect of over 25% in size). A digest of the protocol: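 Antagonist mode: compounds in DMSO were pinned onto BG1-Luc-4E2 cells alongside 17beta-estradiol agonist, incubated 21.5 h, and ERE-driven luciferase measured with ONE-Glo. Cytotoxicity was multiplexed using CellTiter-Fluor fluorescence.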

The nature of assay [8]: qHTS assay to identify small molecule antagonists of the estrogen receptor alpha (ER-alpha) signaling pathway using the BG1 cell line - cell viability counter screen (AID 743081).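 Further: compound given together with 17beta-estradiol as the ER stimulus; series mostly up to about 70 µM; nearly all actives have a fitted effect of over 45% in size.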
Another assay addresses Aromatase (Homo sapiens) (UniProt P11511). The assay is described as follows: qHTS assay to identify aromatase inhibitors (AID 743083). Further: nearly all actives have a fitted effect of over 55% in size. Further: potency means the concentration at half of the fitted maximal effect.
Assay [9] is described as follows: qHTS assay to identify small molecule antagonists of the thyroid receptor (TR) signaling pathway (AID 743065). Further: series mostly up to about 70 µM; nearly all actives have a fitted effect of over 55% in size. A digest of the protocol:
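Antagonism measured as loss of luciferase signal in GH3 cells stably carrying a TRE-luciferase reporter, co-treated with compound and T3 (1 nM final) for 23.5 h at 37 C. Viability was read in the same well by CellTiter-Fluor.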

Values joined by “and” are separate entries in the source; they are usually repeats but may differ in a detail not shown here. Equal values may be shown once. Records with an inconclusive call do not appear. A structure can be active in one record and inactive in another. Active and inactive are the calls of the source. Unless noted, the call rests on the fitted dose curve; in most records, active means well fitted curve in the direction sought with a large enough effect in the repeat runs; inconclusive means weak or mixed curves; inactive means no such curve, though single readings can be large; an effect the other way counts as inactive or inconclusive.

Sequence of Aromatase (Homo sapiens) (P11511 whole entry, looked up): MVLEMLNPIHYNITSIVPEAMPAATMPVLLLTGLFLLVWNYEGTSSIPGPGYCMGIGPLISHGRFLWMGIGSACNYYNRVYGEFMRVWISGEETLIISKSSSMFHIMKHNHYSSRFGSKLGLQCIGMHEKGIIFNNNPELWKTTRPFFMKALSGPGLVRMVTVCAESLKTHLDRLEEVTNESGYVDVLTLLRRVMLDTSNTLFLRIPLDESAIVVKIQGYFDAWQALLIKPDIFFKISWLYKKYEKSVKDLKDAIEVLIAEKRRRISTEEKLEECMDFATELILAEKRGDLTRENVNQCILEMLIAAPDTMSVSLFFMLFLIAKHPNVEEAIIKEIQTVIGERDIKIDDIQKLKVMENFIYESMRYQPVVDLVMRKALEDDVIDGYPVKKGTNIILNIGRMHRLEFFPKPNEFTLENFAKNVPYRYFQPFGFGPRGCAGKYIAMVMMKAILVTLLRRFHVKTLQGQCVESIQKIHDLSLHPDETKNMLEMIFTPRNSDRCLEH

`CNC(=O)O/N=C/C(C)(C)SC`: the Potency entry (in assay [1]; in [2]; in [3]; in [6]; with Aromatase (Homo sapiens)) was “inactive” each time. Besides, the molecule was classed as inactive in [4], in assay [5], in [7] and in assay [8].

Turning to `O=P1(NCCCl)OCCCN1CCCl` (configuration not stated), the Potency result (in assay [1]; in assay [2]; with Aromatase (Homo sapiens)) was “inactive” throughout. In addition, the call in [4] and in [8] was inactive.

Turning to `ClCCOCCCl`, the Potency result (in assay [1]; in [2]; with Aromatase (Homo sapiens)) was “inactive” throughout. In addition, the molecule was called inactive in assay [4] and in assay [8].

Turning to `Nc1nc(N)nc(NC2CC2)n1`, the Potency result (in [1]; in assay [2]; with Aromatase (Homo sapiens)) was “inactive” each time. The result in [4] and in [8] was inactive.

Take `COS(=O)(=O)OC`: the Potency result (in assay [1]; in assay [2]; in assay [3]; in assay [6]; with Aromatase (Homo sapiens)) was “inactive” in each case. In addition, the call in [4], in assay [5], in assay [7] and in assay [8] was inactive.

Turning to `Sc1ccccc1`, the Potency result (in [1]; in assay [2]; in assay [3]; in [6]; in the assay with Aromatase (Homo sapiens)) was “inactive” in each case. In addition, the molecule was classed as inactive in [4], in assay [5], in assay [7] and in assay [8].

Consider `CC(=O)C1CCOC1=O` (configuration not stated), for which the Potency entry (in assay [1]; in [2]; with Aromatase (Homo sapiens)) was “inactive” in each case. The molecule was classed as inactive in [4] and in [8].

Regarding `Cc1cccc(C)c1N`, the Potency entry (in assay [9]; in assay [2]; in assay [3]; in [6]; with Aromatase (Homo sapiens)) was “inactive” throughout. Besides, the result in assay [4], in [5], in assay [7] and in assay [8] was inactive.

Regarding `Cc1cc(Cl)ccc1OC(C)C(=O)O` (configuration not stated), the Potency entry (in assay [1]; in [2]; in [3]; in assay [6]; with Aromatase (Homo sapiens)) was “inactive” throughout. Moreover, the molecule was called inactive in assay [4], in [5], in assay [7] and in [8].

Turning to `Cl[C@H]1OCCO[C@@H]1Cl`, the Potency entry (in [1]; in assay [2]; in the assay with Aromatase (Homo sapiens)) was “inactive” throughout. Further, the molecule was called inactive in [4] and in assay [8].

For the molecule `Cc1ccc(N)cc1`, the Potency entry (in [1]; with Aromatase (Homo sapiens)) was “inactive” each time. For the same molecule, in [2], the Potency entry is “inactive and 77 µM (active)”. The result in assay [4] and in assay [8] was inactive.

`[N-]=[N+]=CC(=O)OC[C@H](N)C(=O)O`: the Potency entry in [1] and in assay [2] was “inactive” each time. The result in [4] and in [8] was inactive.

`CCOC(=O)CC(SP(=O)(OC)OC)C(=O)OCC` (configuration not stated): the Potency result (in assay [1]; in assay [2]; in the assay with Aromatase (Homo sapiens)) was “inactive” each time. Moreover, the result in assay [8] was inactive.

`CCCCCCCCCCCCCCCCCC(=O)O`: the Potency result in assay [1] was “inactive”. The outcome in [4] and in [8] was inactive.

Consider `COc1cc(-c2ccc(N)c(OC)c2)ccc1N`, for which, in assay [1], the Potency entry was “inactive and 52 µM (active)”. Further, the Potency result (in [2]; with Aromatase (Homo sapiens)) was “inactive” throughout. Also, the molecule was classed as inactive in assay [4] and in assay [8].

Consider `CN(C)NC(=O)CCC(=O)O`, for which the Potency result (in [1]; in assay [2]; in the assay with Aromatase (Homo sapiens)) was “inactive” each time. Besides, the call in assay [4] and in assay [8] was inactive.

On to `NNc1ccccc1`, for which the Potency result (in [1]; in assay [2]; with Aromatase (Homo sapiens)) was “inactive” throughout. Besides, the molecule was called inactive in assay [4] and in assay [8].

For `Cc1cccc(C)c1NC(=O)CN1CCCC1=O`, the Potency entry (in assay [1]; in [2]; in [3]; in [6]; with Aromatase (Homo sapiens)) was “inactive” throughout. Also, the outcome in assay [4], in [5], in assay [7] and in assay [8] was inactive.

With `CC(=O)/C=C/c1ccccc1`, the Potency entry (in assay [1]; with Aromatase (Homo sapiens)) was “inactive” each time. Also, the result in [4] and in assay [8] was inactive.

On to `ClC(Cl)c1ccccc1`, for which the Potency entry (in assay [2]; in assay [3]; in [6]; with Aromatase (Homo sapiens)) was “inactive” each time. Further, the result in assay [4], in assay [5], in assay [7] and in [8] was inactive.

Take `CC(C)(C)C(=O)CCl`: the Potency entry (in [1]; in [3]; in [6]; in the assay with Aromatase (Homo sapiens)) was “inactive” in each case. The outcome in assay [4], in assay [5], in [7] and in assay [8] was inactive.

For `CCOP(=S)(OCC)Oc1cc(C)nc(C(C)C)n1`, the Potency entry was “inactive and 17.2 µM (active)” in assay [1]; “inactive and 17.2 µM (active)” with Aromatase (Homo sapiens). Moreover, the Potency result in assay [2] is “inactive”. Also, the molecule was called inactive in assay [4] and in assay [8].

As to `CC[N+](=O)[O-]`, the Potency result (in assay [1]; in [2]; with Aromatase (Homo sapiens)) was “inactive” each time. For the same molecule, the molecule was called inactive in assay [4] and in assay [8].

Turning to `C=C(C)C(=O)OCC(CC)CCCC` (configuration not stated), the Potency result (in assay [9]; in assay [2]; in assay [3]; in assay [6]; in the assay with Aromatase (Homo sapiens)) was “inactive” in each case. Besides, the call in [4], in [5], in assay [7] and in [8] was inactive.

In the case of `CCCCC(CC)C(=O)Cl` (configuration not stated), the Potency entry (in assay [1]; in assay [2]; in assay [3]; in assay [6]; with Aromatase (Homo sapiens)) was “inactive” each time. Besides, the outcome in assay [4], in [5], in [7] and in assay [8] was inactive.

As to `O=C(O)CCCc1ccc(N(CCCl)CCCl)cc1`, the Potency in assay [1] was 61.1 µM (active). Further, the Potency entry (in assay [2]; in assay [3]; in assay [6]; with Aromatase (Homo sapiens)) was “inactive” each time. In addition, the call in [4], in assay [5], in [7] and in assay [8] was inactive.

As for `C[C@]12CC[C@H](O)CC1=CC[C@@H]1[C@@H]2CC[C@]2(C)C(=O)CC[C@@H]12`, the Potency entry (in [1]; in assay [2]; with Aromatase (Homo sapiens)) was “inactive” throughout. The outcome in [4] and in assay [8] was inactive.

`Nc1cc(Cl)cc(Cl)c1`: the Potency result (in assay [1]; in assay [2]; with Aromatase (Homo sapiens)) was “inactive” each time. Also, the molecule was classed as inactive in assay [4] and in assay [8].
